Measured values published in PubChem BioAssay AID2284216 (EPA ToxCast).
The source made the active and inactive calls. Rule for the calls: active = hit-call score of the fitted dose curve at least 0.9, where 1 is the maximum; inactive = score below 0.9.

The molecules below were run against rat Peripheral Benzodiazepine Receptor (PBR), Tspo (gene 24230) (UniProt P16257) (assay: ERF_TW_TR_rTSPO: Eurofins (ERF) Radioligand Binding Assay for rat Peripheral Benzodiazepine Receptor (PBR) Antagonism).
Experimental: ERF_TW_TR_rTSPO is a biochemical, single-readout assay that uses extracted gene-proteins in a cell-free assay. Measurements were taken 0.25 hour after chemical dosing in a 96-well plate. See PBR Rat Binding (Antagonist Radioligand) Assay, Panlabs.ERF_TW_TR_rTSPO is an assay component calculated from the ERF_TW_TR_rTSPO assay. It is designed to measure radioligand binding using a type of binding reporter as detected by scintillation counting with radiometry technology.Data from the assay component ERF_TW_TR_rTSPO was analyzed at the assay endpoint, ERF_TW_TR_rTSPO, in the positive analysis fitting direction relative to DMSO as the negative control and baseline of activity. Using a type of binding reporter, loss-of-signal activity can be used to understand changes in transporter binding as they relate to gene TSPO. To generalize the intended target to other relatable targets, this assay endpoint is annotated to the transporter intended target family, where the subfamily is cholesterol transporter.
Cells are incubated for 15 minutes at room temprature with [3H]PK 11195 (0.2 nM) as lingand.Test Sample Requirements: Minimum for 1) Screen: 60 ul of 10 mM stock -OR- 1 mg (pre-weighed) for 10uM final testing. . 2) Dose Response: 90 ul of 10 mM stock -OR- 1 mg (pre-weighed) for a top concentration at 10uM. .

Sequence of rat Peripheral Benzodiazepine Receptor (PBR), Tspo (gene 24230) (P16257 whole entry, looked up): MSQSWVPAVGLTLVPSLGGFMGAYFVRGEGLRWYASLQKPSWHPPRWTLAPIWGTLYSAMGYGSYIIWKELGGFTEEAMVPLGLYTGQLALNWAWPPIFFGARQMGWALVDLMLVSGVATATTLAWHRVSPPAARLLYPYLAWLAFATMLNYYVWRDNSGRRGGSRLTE

Compound | AC50
COc1cc(CCC(=O)CC(=O)CCc2ccc(O)c(OC)c2)ccc1O | 2550 nM (active)
O=C(/C=C/c1ccc(O)cc1)CC(=O)/C=C/c1ccc(O)cc1 | 161 nM (active)
